From PubChem
Sampled rows, rich in hits. Any-hit rate of the full collection: about 6.6%.
BoNT-F LC inh = inhibitors of Botulinum neurotoxin F light chain protease. Multiplex microsphere protease cleavage assay, flow cytometry. actives 0.22% (n = 360,000). inhibition, % at 10 µM; in the data active = inhibition above about 35%, passing the limit was not always enough; inconclusive = no clear call, values can overlap the other calls; also: plate controls were buffer without enzyme for full effect and enzyme alone for no effect
Autofluor counter = flagged as autofluorescent in microsphere protease counterscreen; actives 3.1% (n = 360,000); fluorescence intensity (no concentration beside the values); compound autofluorescence counterscreen, microsphere flow cytometry; active compounds read high; AID 624483; in the data active = fluorescence intensity above about 16000; inconclusive = no clear call, values can overlap the other calls
Mtb FBA inh = inhibitors of M. tuberculosis fructose-bisphosphate aldolase; actives 2.3% (n = 360,000); P9WQA3; AID 588726; purified M. tuberculosis FBA, fluorescence read-out; inhibition, % at 1 µM; in the data active = inhibition above about 27%;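 also: 0% = vehicle and 100% = reference inhibitor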
Target sequence (P9WQA3 whole entry, looked up): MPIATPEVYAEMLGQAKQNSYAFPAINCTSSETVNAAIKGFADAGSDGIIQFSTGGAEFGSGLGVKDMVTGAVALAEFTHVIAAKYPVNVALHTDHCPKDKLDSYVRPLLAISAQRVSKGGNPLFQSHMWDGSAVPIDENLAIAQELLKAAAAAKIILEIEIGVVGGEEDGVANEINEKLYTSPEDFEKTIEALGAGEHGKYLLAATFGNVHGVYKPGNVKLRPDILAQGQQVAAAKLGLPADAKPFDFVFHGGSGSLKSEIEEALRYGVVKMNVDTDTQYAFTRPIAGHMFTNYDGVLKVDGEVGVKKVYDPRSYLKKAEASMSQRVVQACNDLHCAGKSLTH
Anthrax LF inh2 = anthrax lethal factor protease inhibition; P15917; multiplex microsphere protease cleavage assay, LF; inhibition, % at 10 µM; actives 0.12% (n = 360,000); also: plate controls were buffer without enzyme for full effect and enzyme alone for no effect
GDH-TPI counter-1 = GDH-TPI coupled enzyme inhibition counter-screen; AID 588335; GDH-TPI coupled enzyme counterscreen, NADH absorbance; actives 1.2% (n = 360,000); inhibition, % at 4.8 µM; in the data active = inhibition above about 30%;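 also: 0% = DMSO wells and 100% = wells lacking the enzyme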
BoNT-A LC inh2 = blocks Botulinum neurotoxin A light chain protease; multiplex microsphere protease substrate cleavage, flow cytometry; inhibition, % at 10 µM; actives 0.17% (n = 360,000); also: plate controls were buffer without enzyme for full effect and enzyme alone for no effect
Mtb FBA confirm = Mtb FBA inhibition, confirmed. shares compounds with Mtb FBA inh. purified M. tuberculosis FBA, fluorescence read-out. inhibition, % at 1 µM. actives 78% (n = 5,600). AID 651616; in the data active = inhibition above about 27%;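 also: 0% = vehicle wells and 100% = reference inhibitor wells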
GDH-TPI counter-2 = inhibits GDH-TPI coupling enzymes, flagging Mtb FBA hits; shares compounds with Mtb FBA inh; GDH-TPI coupled enzyme counterscreen, fluorescence; inhibition, % at 1 µM; AID 652141; actives 81% (n = 5,600); in the data active = inhibition above about 10%
GDH-TPI dose = GDH-TPI dose response counter-screen for Mtb FBA; AID 652145; GDH-TPI coupled enzyme assay, fluorescence, artifact counterscreen; actives 79% (n = 170); IC50, µM; shares compounds with Mtb FBA inh; call rule not given here
* = called active by the depositor; ? = inconclusive; nt = no result shown; + = active, no number. Rule as the data show it, unless noted: active = inhibition above about 30%; inconclusive = no clear call, values can overlap the other calls; inactive = below that.

SMILES	BoNT-F LC inh	Autofluor counter	Mtb FBA inh	Anthrax LF inh2	GDH-TPI counter-1	BoNT-A LC inh2	Mtb FBA confirm	GDH-TPI counter-2	others
CCN(CC)S(=O)(=O)c1ccc(Cl)c(NC(=O)COc2ccc(OC)cc2)c1	-4	4675	0	-9	6	0	nt	nt
O=C(O)c1ccc(-c2nc3ccccc3s2)o1	-8	5237	44*	0	42*	0	35*	29*
CN(c1ccc(C(=O)NCCSCc2c(F)cccc2Cl)cc1)S(C)(=O)=O	4	4167	5	2	-8	0	nt	nt
COCCn1cc(C(=O)N2CCN(C)CC2)c2c3ccccc3n(C)c2c1=O	6	9449	42*	-3	1	1	106*	62*
Cc1ccc2nc(NCCC(=O)O)nc(-c3ccccc3)c2c1	-6	4614	36*	0	2	2	48*	48*
CC[C@]1(C(=O)OC)[C@H]2C(=O)N(C)C(=O)[C@H]2[C@H]2CN=C(SC)N21	-1	3883	-2	0	8	0	nt	nt
CCOC(=O)Cc1c(C)nc2c(-c3ccccc3)c(C)[nH]n2c1=O	1	10733	23	-3	9	0	nt	nt
Cc1cc(C)nc(NC(=O)Cc2cccs2)n1	-2	3656	32*	0	15	0	113*	87*
O=C(CN1C(=O)c2ccccc2C1=O)Nc1ccccc1	?	4093	5	0	10	-3	nt	nt
CSc1ccc(S(=O)(=O)N(C)Cc2ccccc2)cc1	6	4880	4	1	-3	-1	nt	nt
C=CCN1C(=O)C(CC(=O)O)SC1=Nc1ccc(C)cc1 (centres undefined)	3	4217	-1	1	3	0	nt	nt
Cc1ccc(OCC(=O)N2CCN(C(=O)Cc3ccccc3)CC2)cc1	-2	3266	1	-4	4	0	nt	nt
CCCCc1cc(=O)oc2cc(OCC(=O)N3CCOCC3)ccc12	1	4005	30*	-3	16	2	139*	101*
CC(=O)Nc1cccc(-c2cn3ccc(C)cc3n2)c1	2	2292	50*	0	12	0	+	+
CCCCOc1ncnc2c1[nH]c1ccc(C)cc12	nt	nt	38*	nt	-4	nt	-7	-4
N#Cc1ccccc1COC(=O)c1ccc2c(c1)OCO2	1	3982	0	0	2	0	nt	nt
CC12CCC(=O)N1c1c(sc3nc(N4CCOCC4)c4c(c13)CCCC4)C(=O)N2 (centres undefined)	-9	3756	63*	-6	27	0	122*	113*
C/C(=N\Nc1ccc(S(=O)(=O)N2CCCCC2)cn1)c1cccc(Br)c1	-11	3789	3	-5	10	-1	nt	nt
C#CCn1c(-c2cccs2)nc2ccccc21	-4	3399	68*	4	10	-2	61*	39*
Cn1c(=O)[nH]c2c(nc(-c3ccc(Cl)cc3)n2C)c1=O	-9	3672	28*	-7	-4	-2	3	1
Nc1ncnc(Oc2cccc3cccnc23)c1[N+](=O)[O-]	-1	4450	-2	-3	-2	-2	nt	nt
O=C(NN=Cc1ccc(N(CCCl)CCCl)cc1)c1cccc([N+](=O)[O-])c1	-4	3565	-1	-4	29	0	nt	nt
COCCNC(=O)c1cc(-c2ccc(-c3ccccc3)cc2)nc2ccccc12	-3	4106	108*	-2	17	5	+	+
CCC(C)(C)n1nnnc1CN1CCC(NC(=O)c2ccc(Br)cc2)CC1	-12	4801	33*	3	4	0	4	-2
CC(C)(C)c1cc(=O)n2c(C#N)c(C#N)nc2[nH]1	0	3822	80*	-4	12	0	47*	40*
SMILES	BoNT-F LC inh	Autofluor counter	Mtb FBA inh	Anthrax LF inh2	GDH-TPI counter-1	BoNT-A LC inh2	Mtb FBA confirm	GDH-TPI counter-2	others
COc1ccc2[nH]c3c(=O)n(N)c(C)nc3c2c1	2	2374	106*	0	10	0	157*	137*
CCOC(=O)CNS(=O)(=O)c1ccc2c3c(cccc13)C(=O)N2CC	3	3348	59*	3	9	-1	46*	41*
OC(c1ccc(F)c(F)c1)c1ncc(-c2cccc(F)c2)[nH]1 (centres undefined)	2	3604	-1	0	-1	0	nt	nt
CC(=O)c1ccc(-c2cnc3c(NC=O)cc(-c4ccccc4Oc4ccccc4)cn23)cc1	2	3880	10	1	20	0	nt	nt
Nc1ncc2c(n1)-c1ccoc1CC2	-12	3886	36*	6	19	-4	125*	103*
Cc1nc2c(=O)n(C)c(=O)n(C)c2nc1Cl	-5	8230	39*	-3	6	0	63*	44*
O=C(N=C1SC2CS(=O)(=O)CC2N1Cc1ccccc1)C1CC1 (centres undefined)	-5	3846	-2	0	3	0	nt	nt
CN(C)c1ccc(-c2ccnc3c2CC(C)(C(=O)NCCC(F)(F)F)O3)cc1 (centres undefined)	-5	3766	36*	1	24	0	97*	64*
NS(=O)(=O)c1ccccc1NC(=S)Nc1ccccc1S(N)(=O)=O	25	3018	62*	9	-12	0	+	167*
CCOC(=O)c1c(N)c2cc([N+](=O)[O-])ccc2n1C	?	3451	2	-2	5	?	nt	nt
CC(C)c1nc2oc3c(NCCO)ncnc3c2c2c1COC(C)(C)C2	?	3544	88*	15	-12	-1	129*	99*
CCCC(=O)Nc1nc(-c2ccccc2)ns1	-18	2564	1	-2	-5	-1	nt	nt
COc1ccc(Br)cc1CNC(=O)c1ccc2c(c1)N(C)CCS2	0	5877	50*	-2	4	-1	+	152*
CCc1ccc(CN(C)C(=O)CCc2nnc(CCc3ccccc3OC)o2)nc1	-8	4186	3	5	2	0	nt	nt
CN(CC(=O)Nc1ccc(Cl)c(C(F)(F)F)c1)C(=O)Cn1cc([N+](=O)[O-])ccc1=O	0	3755	3	-8	21	0	nt	nt
